Laboratory results reported in ChEMBL document CHEMBL3988442, “University of Dundee, Small-Polar-MMV Screening Library” (2021).
Screen size: about 48,000 compounds; about 13,000 (27%) showed an effect of 50% or more. The list shows a part of the results.

Each compound was assayed on Wolbachia pipientis (assay: Anti-Wolbachia Cell-Based Screen). Details: 5 µM.
Assay type: functional
Design: scale not given: in the data most compounds retested in dose-response had high values

Compared with `CCC(C)(CNC(=O)Nc1nncs1)N1CCOCC1` (stereo not given), `Cc1ccc([C@H]2CN(C(C)C)C[C@@H]2NS(=O)(=O)N2CCOCC2)o1` is lower in “Percent Effect” value: -7.544% for the first, -9.511% for the second.

Going from `Cc1nc(C)n(CC2CCCN(c3ccc(C#N)cn3)C2)n1` (stereo not given) to `Cc1nc(C)n(CC2CCCN(c3ncnc4ccsc34)C2)n1` (stereo not given), the “Percent Effect” value falls from 123% to -4.048%.

Compared with `Cc1nc(C)n(CC2CCCN(c3ncnc4ccccc34)C2)n1` (stereo not given), `Cc1nc(C)n(CC2CCCN(c3ccnc(-c4ccccc4)n3)C2)n1` (stereo not given) is lower in “Percent Effect” value: 143.5% for the first, -14.72% for the second.

Compared with `Cc1nc(C)n(CC2CCCN(c3ncnc4c3CCC4)C2)n1` (stereo not given), `Cc1nc(C)n(CC2CCCN2Cc2nc(-c3cccs3)no2)n1` (stereo not given) is higher in “Percent Effect” value: -12.81% for the first, -9.424% for the second.

Going from `CC(C)(NC(=O)C1CCN(C2CCCCC2)CC1)c1nnc(N)s1` to `C1CCC(c2nn3c(C4CCCO4)nnc3s2)C1` (stereo not given), the “Percent Effect” value rises from 3.743% to 94.06%.

First: c1cncc(-c2nc3c(c(NCC4(c5ccncc5)CC4)n2)CCC3)c1
Second: CC(c1cccnc1)N(C)Cc1csc(-c2ccccn2)n1 (stereo not given)
The “Percent Effect” value of the first is lower: -14.36% for the first, 4.015% for the second.

First: CCn1nc(C)cc1C(=O)N1CCOc2cc(C)ccc21
Second: Cc1ccc(F)c(NS(=O)(=O)c2cc(C(=O)O)oc2C)c1
The “Percent Effect” value of the first is lower: -0.2889% for the first, 98.71% for the second.

Compared with `Cc1csc(CNc2cnn(C(C)C)c2)n1`, `Cc1csc(CN2C[C@@H]3CN(S(C)(=O)=O)CCO[C@@H]3C2)n1` is lower in “Percent Effect” value: 2.502% for the first, -30.25% for the second.

Going from `Cc1cn2c(CN(C)C(=O)c3cccnc3O)c(C)nc2s1` to `Cc1nn(C)c(C)c1C1CCCN1Cc1nc(-c2ccccn2)no1` (stereo not given), the “Percent Effect” value rises from 1.222% to 93.92%.

Compared with `Cc1nn(C)c(C)c1C1CCCN1Cc1nc(C2CC2)no1` (stereo not given), `Cc1nn(C)c(C)c1C1CCCN1Cc1nc(-c2cccs2)no1` (stereo not given) is higher in “Percent Effect” value: -2.837% for the first, 66.61% for the second.

Compared with `C1CCC(c2nnc3sc(C4CCCO4)nn23)C1` (stereo not given), `C1CCC(c2nnc3sc(C4CCOC4)nn23)C1` (stereo not given) is lower in “Percent Effect” value: 107.8% for the first, 100.6% for the second.

Compared with `CCn1cc(N2Cc3nc(N4CCN(C)CC4)ncc3C2=O)cn1`, `Cc1nc(CNC(=O)CCN2CCN(c3ccccc3)CC2)oc1C` is higher in “Percent Effect” value: -2.562% for the first, 0.8962% for the second.

Compared with `CC(=O)N1CC[C@H]2CC(=O)N(CCc3c[nH]cn3)CC[C@H]2C1`, `CC(=O)c1ccc(N2CCC3(CCC(=O)N(CCCO)C3)CC2)nc1` is lower in “Percent Effect” value: 10.36% for the first, -7.997% for the second.

First: Cc1oc(C(=O)O)cc1S(=O)(=O)Nc1cccc(Cl)c1F
Second: Cc1cccc(NS(=O)(=O)c2cc(C(=O)O)oc2C)c1Cl
The “Percent Effect” value of the first is higher: 105.9% for the first, -7.287% for the second.

Going from `Cc1oc(C(=O)O)cc1S(=O)(=O)Nc1cc(Cl)ccc1F` to `Cc1oc(C(=O)O)cc1S(=O)(=O)Nc1ccc(Cl)cc1F`, the “Percent Effect” value rises from 4.903% to 103.2%.

Going from `Cc1oc(C(=O)O)cc1S(=O)(=O)Nc1ccc(Cl)c(F)c1` to `Cc1oc(C(=O)O)cc1S(=O)(=O)Nc1cc(Br)ccc1F`, the “Percent Effect” value rises from -4.199% to 94.97%.

First: Cc1oc(C(=O)O)cc1S(=O)(=O)Nc1ccccc1F
Second: Cc1oc(C(=O)O)cc1S(=O)(=O)Nc1cc(F)ccc1F
The “Percent Effect” value of the first is lower: 96.87% for the first, 110.8% for the second.

Compared with `CN(C)C(=O)CNS(=O)(=O)c1cc(Br)ccc1F`, `Cc1cccc(NS(=O)(=O)c2cc(C(=O)O)oc2C)c1` is lower in “Percent Effect” value: 0.0286% for the first, -4.62% for the second.

First: O=C(O)c1ccc(S(=O)(=O)Nc2ccccc2CC(F)(F)F)c(F)c1
Second: Cc1oc(C(=O)O)cc1S(=O)(=O)Nc1cccc(-c2nccs2)c1
The “Percent Effect” value of the first is lower: -4.395% for the first, 2.887% for the second.

First: O=C(O)C(F)(F)F.O=C(c1ccncc1)N1CC[C@H]2[C@H]1CCN2S(=O)(=O)C1CC1
Second: Cc1nnc(N2C[C@H](OCc3ccncc3)[C@H]3OCCC[C@H]32)s1.O=C(O)C(F)(F)F.O=C(O)C(F)(F)F
The “Percent Effect” value of the first is higher: -0.5443% for the first, -4.606% for the second.

First: CCn1ccnc1CNCC1CCN(CC(O)c2ccccc2)CC1 (stereo not given)
Second: Cn1ccnc1CN1C[C@H]2CN(S(=O)(=O)c3ccccc3)CCN2C1=O
The “Percent Effect” value of the first is lower: -5.873% for the first, 0.6101% for the second.

Compared with `Cc1cc(CN2CCC3(CC2)CC(C(=O)O)N(C(=O)C2CC2)C3)oc1C` (stereo not given), `Cc1cccc(CO[C@@H]2CC[C@H]3[C@H]2OCCN3Cc2cc(C)on2)n1.O=C(O)C(F)(F)F.O=C(O)C(F)(F)F` is higher in “Percent Effect” value: -10.16% for the first, -3.201% for the second.

Going from `O=C(c1cc(Cl)c2c(c1)OCO2)N1CCN(c2ccccn2)CC1` to `O=C(NCc1ccccc1)N1CCC(Oc2ncccc2Br)CC1`, the “Percent Effect” value rises from -15.08% to -0.9975%.

Compared with `O=C(O)CSc1nnc(-c2cn[nH]c2)n1-c1ccccc1Cl`, `Cc1ccnc2c1NC(=O)CN2C(=O)CCc1cccs1` is higher in “Percent Effect” value: -15.15% for the first, 21.37% for the second.

Going from `O=C(CS(=O)(=O)c1cccc[n+]1[O-])NC1CCCc2ccccc21` (stereo not given) to `O=C1N(Cc2ccccn2)C[C@H]2CN(S(=O)(=O)c3ccccc3)CCN12`, the “Percent Effect” value falls from 4.468% to -3.737%.

First: CN(Cc1cccnc1)C[C@H]1OC[C@@H]2CCN(C(=O)C3CC3)C[C@@H]21.O=C(O)C(F)(F)F.O=C(O)C(F)(F)F
Second: O=C(CO[C@@H]1CC[C@H]2[C@H]1OCCN2Cc1ccccn1)N1CCCC1.O=C(O)C(F)(F)F.O=C(O)C(F)(F)F
The “Percent Effect” value of the first is lower: -29.83% for the first, -4.207% for the second.

Compared with `Cc1cccc(CN2Cc3[nH]nc(COCC4CC4)c3C2)n1.O=C(O)C(F)(F)F`, `Cc1cccc(CN2CCO[C@@H]3CC(COc4ccccn4)C[C@H]32)n1.O=C(O)C(F)(F)F.O=C(O)C(F)(F)F` (stereo not given in full) is higher in “Percent Effect” value: -6.126% for the first, 94.81% for the second.

Compared with `Cc1cccc(CN2CCO[C@H]3[C@@H](OCc4ccncc4)CC[C@@H]32)n1.O=C(O)C(F)(F)F.O=C(O)C(F)(F)F.O=C(O)C(F)(F)F`, `Fc1ccc(CN2CCO[C@H]3[C@H](OCc4ccncc4)CC[C@@H]32)cc1.O=C(O)C(F)(F)F.O=C(O)C(F)(F)F` is higher in “Percent Effect” value: 103.5% for the first, 140.9% for the second.

Compared with `COc1ccc(CN2CCO[C@H]3[C@H](OCc4ccncc4)CC[C@@H]32)cc1.O=C(O)C(F)(F)F.O=C(O)C(F)(F)F`, `COc1ccc(CN2CCO[C@H]3[C@H](Oc4ccccn4)CC[C@@H]32)cc1.O=C(O)C(F)(F)F.O=C(O)C(F)(F)F` is lower in “Percent Effect” value: 132.4% for the first, -1.108% for the second.

First: Fc1ccccc1CN1C[C@@H](OCc2ccncc2)[C@H]2OCCC[C@H]21.O=C(O)C(F)(F)F.O=C(O)C(F)(F)F
Second: Cc1ccc(CC2COCCN(S(=O)(=O)c3ccccc3)C2)nc1 (stereo not given)
The “Percent Effect” value of the first is lower: 11.15% for the first, 86.08% for the second.

First: COc1cc(CNCCn2cccn2)c2c(c1)CC(C)O2 (stereo not given)
Second: Cc1nn(C)c(Cl)c1CNCCOc1ccc2c(c1)OCO2
The “Percent Effect” value of the first is higher: -3.376% for the first, -10.2% for the second.

First: CC(=O)Nn1c(C)cc(CN2CCC(c3ccncc3)CC2)c1C
Second: N#Cc1ccccc1CN1CCC2(CC1)CC(c1ccccc1)C(=O)N2 (stereo not given)
The “Percent Effect” value of the first is lower: -4.141% for the first, 15.31% for the second.

Compared with `COc1c(CNCC(c2cccc(F)c2)N(C)C)c(C(C)C)nn1C` (stereo not given), `COc1c(CNCC(O)c2cccc(F)c2)c(C(C)C)nn1C` (stereo not given) is lower in “Percent Effect” value: 10% for the first, 6.756% for the second.

Compared with `CC(C)c1nn(C)c(N(C)C)c1CNCC(O)c1ccccc1F` (stereo not given), `COc1ccccc1C(O)CNCc1c(C(C)C)nn(C)c1N(C)C` (stereo not given) is higher in “Percent Effect” value: -5.015% for the first, 2.712% for the second.

First: Cc1nn(C)c(N(C)C)c1CNCC(O)c1ccccc1F (stereo not given)
Second: COc1c(CNCC(O)c2ccccc2F)c(C(C)C)nn1C (stereo not given)
The “Percent Effect” value of the first is lower: 78.77% for the first, 91.26% for the second.

Compared with `COc1ncccc1CNCc1c(C(C)C)nn(C)c1OC`, `COc1c(CNCc2ccc(N(C)C)nc2)c(C(C)C)nn1C` is lower in “Percent Effect” value: 1.463% for the first, -3.12% for the second.

First: Cc1nn(C)c(N(C)C)c1CNCc1cccc(Cl)c1
Second: COc1c(CNCC(O)c2cccc(F)c2)c(C)nn1C (stereo not given)
The “Percent Effect” value of the first is lower: 10.47% for the first, 102.4% for the second.

Going from `COc1c(CNCC(O)c2ccc(C)cc2)c(C(C)C)nn1C` (stereo not given) to `COc1c(CNCC(O)c2ccccc2)c(C(C)C)nn1C` (stereo not given), the “Percent Effect” value rises from 85.73% to 92.93%.

First: COc1c(CNCc2ccc(CN(C)C)cc2)c(C(C)C)nn1C
Second: COc1c(CNC(c2ccc(F)cc2)C(C)(C)C)c(C)nn1C (stereo not given)
The “Percent Effect” value of the first is lower: -2.323% for the first, 23.53% for the second.

Going from `Cc1cccc(C(=O)N2CCSCC2)c1NC(=O)c1ccsc1` to `NC(=O)Nc1cccc(F)c1C(=O)NC1CCCC1`, the “Percent Effect” value rises from 1.507% to 2.904%.

Compared with `O=C(c1cc(=O)[nH]c(=O)[nH]1)N1CCCCC1c1nc2cc(F)ccc2[nH]1` (stereo not given), `Cc1ccc(CC2CCCN(S(C)(=O)=O)C2)nc1` (stereo not given) is higher in “Percent Effect” value: -7.879% for the first, 114.6% for the second.

Compared with `CC(C)(C)OC(=O)N[C@H]1CCN(c2cncc(Br)c2)C1`, `Cc1ccc(CC2COCCN(S(C)(=O)=O)C2)nc1` (stereo not given) is higher in “Percent Effect” value: 4.915% for the first, 84.13% for the second.

Going from `Cn1c(SCc2noc(C(C)(C)C)n2)nnc1C1CCS(=O)(=O)C1` (stereo not given) to `CN(CC1CCCN(S(C)(=O)=O)C1)c1cnn(C)c1` (stereo not given), the “Percent Effect” value falls from 11.73% to 7.496%.

First: CCc1ccc(C(=O)NCCCC2(C3OCCO3)CCOCC2)cc1
Second: O=S(=O)(c1ccccc1)N1CCOCC(Cc2cccnc2)C1 (stereo not given)
The “Percent Effect” value of the first is lower: -33.3% for the first, 91.68% for the second.

First: N#Cc1ccccc1CN1C[C@@H]2CC[C@H](C1)N(Cc1cscn1)C2=O
Second: O=C1N(Cc2cccnc2)C[C@H]2CN(S(=O)(=O)c3ccccc3)CCN12
The “Percent Effect” value of the first is lower: -11.1% for the first, -1.281% for the second.

Going from `COc1c(CNCC(O)COc2ccc3c(c2)OCO3)c(C)nn1C` (stereo not given) to `Cc1nc(CNCC(O)COc2ccc3c(c2)OCO3)cs1` (stereo not given), the “Percent Effect” value falls from 70.56% to -10.52%.

First: O=S(=O)(c1cccnc1)N1CCC(OCCCc2ccccc2)C1 (stereo not given)
Second: Cc1cnc(N2CCC[C@@H]3CN(S(C)(=O)=O)C[C@@H]32)nc1
The “Percent Effect” value of the first is lower: -0.692% for the first, 11.33% for the second.

`Cc1ncsc1CN1C[C@@H]2CN(S(C)(=O)=O)CCO[C@@H]2C1` was tested, and the “Percent Effect” value was -34.03%.
